Molecules are shown by their SMILES. About 83,000 compounds went through this panel and 20% of them were active in at least one assay; those are over-represented in the sample as a whole.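 For each line, cells grew in 96-well plates with the test compound present at a single concentration for 48 hours.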 A number with no mark means an inactive call. Activity calls are given as the source filed them. How the source made its calls: active means growth percent below 10; inactive means the rest.

The experiment has as its system HL-60(TB) leukemia. The experiment can be described thus: NCI-60 one-dose screen, 48 h (100 = growth as untreated, 0 = no growth, -100 = all killed). The note with it: 10 µM unless noted.
With `Cc1ccc(C)n1-c1ccccc1-n1c(C)ccc1C`, the growth was 82.2%.

For the molecule `O=C(N/N=C/c1ccc(Cl)cc1)c1ccc(Cc2n[nH]c(=O)c3cccnc23)cc1`, the growth was 100%.

`CC1=C(CCC(C)NCc2ccc(OCCCN3CCCCC3)cc2)C(C)(C)CCC1` (stereo not drawn): the growth was -68.7% (active).

In the case of `CN(CCNc1ccc(C(=N)N)cc1)c1ccc(C(=N)N)cc1`, the growth was 91%.

With `CO[C@H](C(=O)[C@@H](O)[C@@H](C)O)[C@@H]1Cc2cc3cc(O[C@H]4C[C@@H](O[C@H]5C[C@@H](O)[C@H](O)C(C)O5)[C@H](O)C(C)(O)O4)cc(O)c3c(O)c2C(=O)[C@H]1O[C@H]1C[C@@H](O[C@H]2C[C@@H](O[C@H]3C[C@@H](OC)[C@H](O)C(C)O3)[C@@H](O)C(C)O2)[C@H](O)C(C)O1` (stereo partly drawn), the growth was 71%.

On to `Fc1ccccc1CSc1ncnc2nc[nH]c12`, for which the growth is 90.4%.

Regarding `O=C(Nc1cn[nH]c1-c1nc2ccc(CN3CCOCC3)cc2[nH]1)NC1CC1`, the growth is -27.1% (active).

With `CCOC(=O)c1c(NC(=O)c2ccccc2)sc2c(O)c(CN(CC)CC)ccc12`, the growth is 0.395% (active).

`Cc1ccc(CNc2c3ccccc3nc3ccccc23)cc1`: the growth was 25.5%.

Regarding `CC1SC(N)=NC1=O` (stereo not drawn), the growth is 104%.

On to `CCn1c(Sc2nnc(Nc3ccccc3)s2)nc2c1c(=O)n(C)c(=O)n2C`, for which the growth is 113%.

For the molecule `Clc1cc(Cl)cc(N2N=C(c3cccc(Nc4ccncc4)c3)CC2c2ccccc2)c1` (stereo not drawn), the growth was 4.62% (active).

As for `O=C1C(Cl)=C(Nc2ccccc2)C(=O)c2ccccc21`, the growth was -19.5% (active).

The values are drawn from PubChem BioAssay (NCI).
